Giardia FBPA inh: qHTS Assay for Inhibitors of Fructose-1,6-bisphosphate Aldolase from Giardia Lamblia; A8B2U2; purified Giardia FBPA; Potency, µM (doses to about 59.6 µM), usual class: inhibitors; 0.71% of 290,000 active; also: nearly all actives have a fitted effect of over 55% in size
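40 nM FBPA preincubated 10 min at RT with compound (up to 57.5 uM final), then substrate plus GAPDH/TPI/NAD/arsenate coupling and diaphorase/resazurin added. Fluorescence read after 20 min at RT, 525/598 nm.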
RE007 growth inh: qHTS Assay for Inhibitors of the HIV-1 protein Vpr | S. pombe RE007 Vpr strain, BacTiter-Glo ATP luminescence, 24 h | Potency, µM (highest dose often 92.2 µM), most hits filed as inhibitors | 0.21% of 360,000 active | AID 651644, 2012; active = well fitted falling curve with a large enough effect; inconclusive = small, poorly fitted or top-dose-only effect; inactive = no such curve, though single readings can be large or run the other way; also: nearly all actives have a fitted effect of over 50% in size
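Fission yeast RE007 carrying one integrated HIV-1 vpr copy, seeded at OD 0.01 in PMG+AL medium with 23 nL pinned compound. Grown 24 h at 30 degrees; viability read by BacTiter-Glo luminescence after 5 min.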
TbPYK inhibitor: qHTS of Trypanosoma Brucei Inhibitors. TbPYK enzyme, Kinase-Glo Plus ATP luminescence, 45 min. Potency, µM (top dose mostly 76.8 µM), usual class: inhibitors. 0.12% of 410,000 active; also: nearly all actives have a fitted effect of over 50% in size
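Activity of T. brucei pyruvate kinase was followed by Kinase-Glo Plus luminescence after the enzyme reacted 45 min at room temperature with 130 uM ADP (final) and substrate. Test compounds were added before ADP at multiple concentrations.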
Sm TGR block: qHTS Assay for the Inhibitors of Schistosoma Mansoni Peroxiredoxins; AID 485364, 2010; 3% of 360,000 active; Schistosoma mansoni thioredoxin glutathione reductase (TGR), Q962Y6; purified TGR, DTNB reduction, TNB absorbance 405 nm; Potency, µM (top dose mostly 114 µM), actives largely listed as inhibitors; also: nearly all actives have a fitted effect of over 60% in size
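Kinetic colorimetric format: TGR-catalysed, NADPH-driven DTNB reduction monitored via TNB absorbance. Enzyme dispensed at 20 nM; compound exposure 15 min at room temperature before reaction start.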
LmPK inh: qHTS Assay for Inhibitors of Leishmania Mexicana Pyruvate Kinase (LmPK); Q27686; purified LmPK, Kinase-Glo ATP luminescence, 1 h; Potency, µM (top dose mostly 57.5 µM), most hits filed as inhibitors; 0.37% of 290,000 active; AID 1721, 2009
Target sequence (Q27686 whole entry, looked up): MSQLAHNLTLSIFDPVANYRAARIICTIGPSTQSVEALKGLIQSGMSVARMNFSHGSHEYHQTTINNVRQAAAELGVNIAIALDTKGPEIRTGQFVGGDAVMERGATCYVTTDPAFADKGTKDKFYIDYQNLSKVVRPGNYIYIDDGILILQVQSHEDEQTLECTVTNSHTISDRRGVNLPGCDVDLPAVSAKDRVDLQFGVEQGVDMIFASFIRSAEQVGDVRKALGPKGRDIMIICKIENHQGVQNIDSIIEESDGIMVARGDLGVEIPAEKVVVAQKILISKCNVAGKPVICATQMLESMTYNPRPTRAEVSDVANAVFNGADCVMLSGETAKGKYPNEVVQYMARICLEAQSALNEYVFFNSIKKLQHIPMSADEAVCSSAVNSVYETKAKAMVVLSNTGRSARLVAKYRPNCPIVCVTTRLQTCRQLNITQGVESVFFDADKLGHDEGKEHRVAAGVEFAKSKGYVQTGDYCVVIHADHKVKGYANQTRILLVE
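0.1 nM LmPK, 0.5 mM PEP, 0.1 mM ADP; 50 mM imidazole pH 7.2, 7 mM MgCl2, 50 mM KCl; 1 h RT. Kinase-Glo luminescence readout, normalized to no-enzyme (full inhibition) and uninhibited wells.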
Each line names hits and unclear results; the compound was inactive in the other large screens. This is a sample that favours compounds with a hit; in the whole collection about 3.3% have one here. Unless noted, calls follow the shape of the dose curve; as a rule, active = well fitted curve in the direction sought with a large enough effect; inconclusive = small, poorly fitted or top-dose-only effect, or another doubt; inactive = no such curve, though single readings can be large; an effect the other way counts as inactive or inconclusive.

O=C(OCC#CCNc1nnc(-c2cccc3ccccc23)o1)c1cccs1	Sm TGR block 18µM (no result: Giardia FBPA inh, RE007 growth inh, TbPYK inhibitor, LmPK inh)
CC(C)Cn1c(-c2ccco2)nc2c(c(=O)c3ccccc3n2C)c1=O	none (no result: RE007 growth inh, TbPYK inhibitor)
Cc1ccc(CNC(=O)Nc2ccc(F)cc2F)n1C	Sm TGR block 32µM
CNS(=O)(=O)c1cccc(C(=O)OCC(=O)Nc2ccc(N3CCCCC3)cc2)c1	none
COc1ccccc1NC(=O)CSc1nnc(COc2ccc(Cl)cc2)n1Cc1ccco1	Sm TGR block inconclusive
CCN(CC)CCN(C(=O)c1cccc(N2C(=O)CCC2=O)c1)c1nc2cc3c(cc2s1)OCO3	none
COc1cccc(CN2CCN(Cc3cc4ccccc4o3)CC2CCO)c1 (configuration not stated)	none
CC1CCCCC1NC(=O)NC(=O)CCl (configuration not stated)	Sm TGR block 14µM
CCOc1ccccc1N/C(=C(/C(Cl)=C(Cl)Cl)[N+](=O)[O-])n1cncn1	Giardia FBPA inh inconclusive, Sm TGR block 6.3µM
Cn1nnnc1SCC(=O)NCCCc1ccccc1	none
COC(=O)c1ccc2c(c1)C(C)(C)C(/C=C/c1ccccc1O)=[N+]2C	Giardia FBPA inh inconclusive, RE007 growth inh inconclusive, TbPYK inhibitor inconclusive, Sm TGR block 50µM, LmPK inh 14µM
CCOC(=O)c1ccc(NC(=O)c2cc(OC)c(OC)c(OC)c2Br)cc1	none
O=C(CCCn1c(=O)c2ccccc2n(CC(=O)NCc2ccco2)c1=O)NCc1ccco1	Sm TGR block 25µM
O=C(Cn1cnc2c(nnn2-c2ccc(F)cc2)c1=O)NCc1ccco1	Sm TGR block 79µM
Cc1ccc(/C=C/C(=O)NCCc2ccccc2)o1	TbPYK inhibitor inconclusive, Sm TGR block 3.2µM
CCCc1nc2sc3ccccc3c(=O)c2c(=O)n1Cc1ccco1	Sm TGR block 35µM
Cc1ccc(C)c(-n2c(Cc3cccs3)n[nH]c2=S)c1	TbPYK inhibitor inconclusive, LmPK inh 10µM
CC(C)Cn1c(N)c(S(=O)(=O)c2cccs2)c2nc3ccccc3nc21	none
COc1ccccc1CNC(=O)c1ccc(CS(=O)(=O)c2ccc(C)cc2)o1	Sm TGR block 35µM
CCCCN1C(=O)/C(=C/C=C/c2ccco2)C(=O)NC1=S	Sm TGR block 4.5µM
Cc1ccc(NC(=S)NC(=O)/C=C/c2ccco2)c(O)c1	Sm TGR block 18µM
Cc1n[nH]c(C)c1S(=O)(=O)N1CCC(C(=O)O)CC1	none
COc1ccc(S(=O)(=O)Cc2ccc(C(=O)NCc3ccccc3)o2)cc1	none
CCn1c(Cc2ccccc2)n[nH]c1=S	TbPYK inhibitor inconclusive
N#Cc1c(NC(=O)CSc2ncnc3sccc23)oc(-c2ccco2)c1-c1ccco1	Giardia FBPA inh inconclusive, Sm TGR block 4µM
CN(Cc1ccccc1)C(=O)c1ncn(C)c1C(=O)N(C)Cc1ccccc1	Sm TGR block 20µM (no result: Giardia FBPA inh, LmPK inh)
CCN(CC)C(=O)COC(=O)c1cc(-c2ccc(OC)cc2)nc2ccccc12	none
O=C(CSc1nc(-c2ccccc2)no1)N1CCN(c2ccccc2)CC1	none (no result: Giardia FBPA inh, RE007 growth inh, LmPK inh)
COc1ccc(CNS(=O)(=O)c2csc(C(N)=O)c2)cc1OC	none (no result: Giardia FBPA inh)
O=C(CN1C(=O)CSc2ccccc21)N1CCc2ccccc21	none
CN1C(=O)C2(NC(=O)c3ccccc3N2C)c2ccccc21 (configuration not stated)	none
C/C(CCc1ccco1)=N\NC(=O)CNc1cccc2ccccc12	Giardia FBPA inh 20µM
N#C/C(=C\c1ccc(N2CCOCC2)o1)C(=O)NCC1CCCO1 (configuration not stated)	none
COc1ccc(Cn2c(-c3ccco3)nc3c(c(=O)c4ccccc4n3C)c2=O)cc1	Sm TGR block 50µM
NS(=O)(=O)c1ccc(N=Nc2ccc(O)c3ncccc23)cc1	Giardia FBPA inh inconclusive, Sm TGR block 56.2µM (no result: RE007 growth inh)
Cc1noc(C)c1-c1ccc2ncnc(NC3CC3)c2c1	none (no result: RE007 growth inh, TbPYK inhibitor, Sm TGR block, LmPK inh)
COc1ccc(CNC(=O)CCCOc2cc(=O)n(C)c3ccccc23)cc1	none
COC(=O)C1=C(C(=O)OC)C(c2cc(Cl)ccc2O)c2sc(=O)[nH]c2S1 (configuration not stated)	Sm TGR block 39.8µM (no result: Giardia FBPA inh)
CCOP(=O)(OCC)C(NC(=O)C(Cl)Cl)C(Cl)(Cl)Cl (configuration not stated)	none
Cc1sc2nc(CN3CCOCC3)nc(Oc3ccc(NC(=O)c4ccco4)cc3)c2c1C	Sm TGR block 28µM
CCOc1c(C=C(C#N)C#N)c2ccccc2n1CC	Sm TGR block 28µM
COc1cccc(CN2CCN(Cc3ccc(OC)c(OC)c3)CC2CCO)c1 (configuration not stated)	none
Cc1cc(C(=O)CS(=O)(=O)c2ccccc2)cc(C)c1OC(=O)N(C)C	none
CN(CCC1CCOCC1)C(=O)CC1C(=O)NCCN1Cc1ccoc1 (configuration not stated)	Sm TGR block inconclusive
[O-]/C(=C(\C(=S)Nc1cccc2ccccc12)[n+]1ccccc1)c1ccc2c(c1)OCCO2	Giardia FBPA inh 10µM
C#CCOCCOCCOCCNc1nc(N2CCN(C(=O)[C@H](CCC(=O)O)n3cc(C(N)Cc4ccc(O)cc4)nn3)CC2)nc(N2CCN(C(=O)[C@H](CCC(=O)O)n3cc(C(N)[C@H](C)CC)nn3)CC2)n1 (some centres not stated)	Sm TGR block inconclusive
O=c1c2ccccc2cnn1CCOc1ccccc1	TbPYK inhibitor inconclusive, LmPK inh 13µM
C/C(=N\Nc1ccc(Cl)c(C(=O)O)c1)c1ccccn1	Giardia FBPA inh inconclusive
Cc1ccc(CN2CCNC(=O)C2CC(=O)N(C)Cc2cnccn2)cc1 (configuration not stated)	Sm TGR block inconclusive
CC(=O)c1ccc(OCC(=O)N2CCCC2c2ccc3c(c2)OCCCO3)cc1 (configuration not stated)	none (no result: Giardia FBPA inh, Sm TGR block, LmPK inh)
CCOC(=O)CN1c2ccccc2NC(=O)CC1C (configuration not stated)	Sm TGR block 32µM
COc1ccc(C(=O)COC(=O)CCS(=O)(=O)c2ccc(C)cc2)c(OC)c1	none (no result: Giardia FBPA inh, LmPK inh)
COc1ccc(/C=C/C(=O)NC(=S)Nc2ccc(S(=O)(=O)Nc3ccc(OC)nn3)cc2)cc1	none
O=C(CSc1cn(CC(=O)N2CCCCCC2)c2ccccc12)NCC1CCCO1 (configuration not stated)	none
O=C(CCl)N1CCCC1c1ccc2c(c1)OCCO2 (configuration not stated)	Sm TGR block 3.5µM (no result: Giardia FBPA inh)
CCn1c(COc2ccc(C)cc2)nnc1SCC(=O)Nc1cc(OC)ccc1OC	none
COc1ccc(C(=O)Nc2cnc(NC(=O)c3cccs3)cc2C)cc1	none

Source: PubChem (National Center for Advancing Translational Sciences (NCATS))
